Potency and affinity values are given separately. The source made the active and inactive calls.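 The calls were made as follows: active = polarization signal falls with dose and the fitted half-maximal concentration is at or below ten times the sample's top valid dose; inconclusive = flat curve at 30 to 70% inhibition, or poor fit; inactive = signal rises, flat within 30%, or potency beyond limit.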
Each compound was assayed against Golgi-associated PDZ and coiled-coil motif-containing protein (Homo sapiens) (UniProt Q9HD26) (assay: potency against CAL PDZ-peptide interaction – biochemical, fluorescence polarization, Cerulean-tagged CAL PDZ, cherry-picks, dose response (AID 504773)). Details: CAL PDZ-peptide binding, 1 h; series mostly up to 50 µM.

outcome, inactive:
O=C(c1ccc([N+](=O)[O-])cc1)N1CCC(Cc2ccccc2)CC1
CCCCNC(=S)NNc1c(Cl)cc(Cl)cc1Cl
Cc1ccc2cc(C#N)c(N3CCCN(S(=O)(=O)c4ccccc4)CC3)nc2c1
O=C(COC(=O)CNC(=O)c1cccc([N+](=O)[O-])c1)NCc1ccco1
COc1cc(S(=O)(=O)n2nc(C)cc2C)ccc1Cl
COc1cccc(NC(=O)N2CCCCCC2)c1
Cc1c(Cl)c(C(=O)N2CCCC2)nn1C
COC(=O)C(C(=O)OC)c1ccc(N)cc1
CCN1C(=O)CS/C1=N\S(=O)(=O)c1ccc(Cl)cc1
Cc1ccc2nc(NC(=O)COC(=O)c3ccncc3)sc2c1
O=C(NNC(=O)c1ccc(Cl)c(Cl)c1)c1cccnc1
CS(=O)(=O)N(CC(=O)N1CCOCC1)c1cccc(F)c1
CCc1nc(SCC(=O)c2ccccc2)c2c(=O)n(C)c(=O)n(C)c2n1
C(=C/c1nccc2c1[nH]c1ccccc12)/c1ccc2c(c1)OCO2
Cc1ccc(-c2nnn(CC(=O)N(CCN3CCOCC3)C(C(=O)NC(C)(C)C)c3ccc(C)o3)n2)cc1 (configuration not stated)
COc1ccc(CC(=O)N2CCC(CCC(=O)Nc3ccccc3)CC2)cc1
O=C(CN1CC[n+]2c(-c3cccs3)csc21)c1ccc(-c2ccccc2)cc1
CCCCNC(=O)c1ccc(-n2c(=S)[nH]c3ccccc3c2=O)cc1
CC(NS(=O)(=O)c1ccc(Cl)c(Cl)c1)C(=O)OCC(=O)Nc1ccc2c(c1)OCO2 (configuration not stated)
CCOC(=O)/C(N=Nc1ccc2c(c1)OCO2)=C(\C)O
CC(=O)Nc1ccc(Nc2ccc3nonc3c2[N+](=O)[O-])cc1
COCCOC(=O)c1c(C)oc2ccc(OS(C)(=O)=O)cc12
O=C(Nc1cc(Cl)ccc1N1CCOCC1)c1ccc2c(c1)OCCO2
Cc1ccc(CNC2CCCCC2)s1
O=C(COc1ccc(Cl)cc1Cl)Nc1nnc(C2=COCCO2)o1
CC(=O)Nc1cc(NC(C)=O)cc(C(=O)OCC(=O)Nc2ccc(S(=O)(=O)NC3=NCCCCC3)cc2)c1
Cc1ccc(S(=O)(=O)N2CCN(C(=O)c3cc(=O)c4ccccc4o3)CC2)cc1
CC(C)CNC(=O)CC1Nc2ccccc2NC1=O (configuration not stated)
CCOc1ccccc1CN1CCC(n2nccc2NC(=O)C2CCCC2)CC1
C[C@H](NC(=O)c1ccccc1Cl)C(=O)NCc1cccs1
O=C(COC(=O)c1ccc(Cl)nc1)Nc1ccc(N2CCCCC2)cc1
COc1cccc(CN2CCN(C3CSCCSC3)CC2CCO)c1 (configuration not stated)
Oc1ccc(/C=N\Nc2nncc(-c3ccccc3)n2)cc1
Cc1ccc(C(C)NC(=O)Cc2cccs2)c(C)c1 (configuration not stated)
O=C(NC1CCCCCCC1)c1cc([N+](=O)[O-])ccc1Cl
O=S(=O)(/N=C(/Nc1ccc(Cl)c(S(=O)(=O)N2CCOCC2)c1)c1ccc(F)cc1)c1ccccc1
Cc1cc(=O)n2c3ccccc3n(CC(O)CN3CCN(CCO)CC3)c2c1C#N (configuration not stated)

Source: PubChem BioAssay AID504773 (Broad Institute, 2011)
